Reference: the supplement of paper PMC10127200
Structures can show the parent of a compound that is named as a salt.

What follows are compounds tested on DU145 (assay: Euclidean distance of Cell Painting phenotypic profile (signed KS, 77 features) to DMSO centroid (dimensionless distance); 5 or 10 uM (library dependent); higher = stronger phenotypic change vs DMSO (phenoactivity)). Settings: 48 h.
How it was run: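 Five cancer lines and a healthy fibroblast line received library compounds at 10 or 5 uM (library-dependent, 0.1% DMSO final) for 48 h. Stained cells were imaged confocally at 20X (9 fields/well). Harmony extracted 77 features, each scored as a signed Kolmogorov-Smirnov statistic against same-plate vehicle wells. Profiles were plate-position corrected, correlation-weighted and replicate-averaged at the top dose. Phenoactivity is the Euclidean distance from each profile to the median vehicle profile.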

Row | SMILES | Euclidean distance
1 | COCCCN1CCC(NC(=O)c2cc(Cl)c(N)c3c2OCC3)CC1 [Prucalopride Succinat] | 0.699
2 | OC[C@H]1O[C@@H](Oc2cc(O)cc(/C=C/c3ccc(O)cc3)c2)[C@H](O)[C@@H](O)[C@@H]1O [Polydatin] | 1.22
3 | C[N+](C)(C)NCCC(=O)[O-] [Mildronate] | 1.05
4 | CN[C@@H]1[C@H](O)[C@H](NC)[C@H]2O[C@@]3(O)C(=O)C[C@@H](C)O[C@H]3O[C@@H]2[C@H]1O [Spectinomycin HCl] | 1.28
5 | Cn1cnc2c(F)c(Nc3ccc(Br)cc3F)c(C(=O)NOCCO)cc21 | 2.61
6 | C/C(=N\NC(=S)N1CCC1)c1ccccn1 | 3.44
7 | CCCCOc1nc(N)c2c(n1)N(Cc1cccc(CN3CCCC3)c1)CC(=O)N2 | 0.661
8 | CN1CCc2cc3c(cc2C(=O)Cc2ccc4c(c2C1)OCO4)OCO3 [Protopine] | 0.606
9 | O=C(O)CCCc1cc2cc(Cl)ccc2n1S(=O)(=O)c1ccc2ncsc2c1 [Lanifibranor(IVA-337)] | 0.862
10 | Nc1ncccc1-c1nc2ccc(-c3ccccc3)nc2n1-c1ccc(C2(N)CCC2)cc1 [Miransertib (ARQ 092) HCl] | 2.87
11 | CCC[C@@H]1C[C@@H](C(=O)N[C@@H]([C@H]2O[C@H](SC)[C@H](O)[C@@H](O)[C@H]2O)[C@@H](C)O)N(C)C1 [Lincomycin HCl] | 0.817
12 | c1ccc(-c2nn3c(c2-c2ccnc4cc(OCCN5CCOCC5)ccc24)CCC3)nc1 | 1.42
13 | Cc1c(-c2ccnn2C)cc(C(=O)NCc2ccc(S(C)(=O)=O)cn2)c(=O)n1-c1cccc(C(F)(F)F)c1 [Alvelestat (AZD9668)] | 1.04
14 | CCCCC(=O)N(Cc1ccc(-c2ccccc2-c2nnn[nH]2)cc1)[C@H](C(=O)O)C(C)C [Valsartan] | 0.682
15 | CN1C(C(=O)Nc2ccccn2)=C(O)c2sc(Cl)cc2S1(=O)=O [Lornoxicam] | 0.95
16 | O=C(O)Cn1nnc(-c2cc(N3CCC(Oc4cc(F)ccc4Br)CC3)no2)n1 | 0.83
17 | CC[N+](C)(C)c1cccc(O)c1 [Edrophonium chloride] | 0.738

Row | SMILES | Euclidean distance
18 | N=C1CCCN1Cc1[nH]c(=O)[nH]c(=O)c1Cl.O=c1[nH]c(=O)n([C@H]2C[C@H](O)[C@@H](CO)O2)cc1C(F)(F)F | 3.37
19 | NC(CO)C(=O)NNCc1ccc(O)c(O)c1O (centres undefined) [Benserazide HCl] | 0.938
20 | O=C(/C=C/c1ccc(O)cc1)c1ccc(O)cc1O [Isoliquiritigenin] | 1.16
21 | O=C1C(O)=C([C@H]2CC[C@H](c3ccc(Cl)cc3)CC2)C(=O)c2ccccc21 [Atovaquone] | 1.08
22 | C=CCc1ccccc1OCC(O)CNC(C)C (centres undefined) [Alprenolol hydrochloride] | 1.36
23 | CCN1CCCC1CNC(=O)c1cc(S(=O)(=O)CC)c(N)cc1OC (centres undefined) [Amisulpride] | 1.15
24 | C#C[C@]1(O)CC[C@H]2[C@@H]3CCC4=CC(=O)CC[C@@H]4[C@H]3CC[C@@]21C [Norethindrone] | 0.791
25 | N#C/C(=C\c1ccc(O)c(O)c1)C(=O)NCc1ccccc1 [AG-490 (Tyrphostin B42)] | 1.17
26 | CN1CCc2c(c3ccccc3n2Cc2ccc(C(=O)NO)cc2)C1 [Tubastatin A HCl] | 0.783
27 | Oc1c(Cl)cc(Cl)c(Cl)c1Cc1c(O)c(Cl)cc(Cl)c1Cl [Hexachlorophene] | 1.19
28 | CN1CC2c3ccccc3Oc3ccc(Cl)cc3C2C1 (centres undefined) [Asenapine] | 0.805
29 | COc1cc2c(N3CCN(C(=O)Nc4ccc(OC(C)C)cc4)CC3)ncnc2cc1OCCCN1CCCCC1 [Tandutinib (MLN518)] | 1.35
30 | CCOC(=O)[C@H](CCc1ccccc1)N[C@@H](C)C(=O)N1[C@H](C(=O)O)C[C@@H]2CCC[C@@H]21 [Ramipril] | 0.891
31 | NC1(Cc2ccc(Cl)cc2)CCN(c2ncnc3[nH]ccc23)CC1 | 1.5
32 | O=C(O)c1ccc2c(c1)nc(Nc1cccc(Cl)c1)c1ccncc12 [CX-4945 (Silmitasertib)] | 2.54
33 | CC(C)CN(C[C@@H](O)[C@H](Cc1ccccc1)NC(=O)O[C@H]1CCOC1)S(=O)(=O)c1ccc(N)cc1 [Amprenavir] | 1.22
34 | CC(C)C[C@H](NC(=O)CNC(=O)[C@H](Cc1ccc(O)cc1)NC(=O)[C@H](CO)NC(=O)[C@H](Cc1c[nH]c2ccccc12)NC(=O)[C@H](Cc1cnc[nH]1)NC(=O)[C@@H]1CCC(=O)N1)C(=O)N[C@@H](CCCNC(=N)N)C(=O)N1CCC[C@H]1C(=O)NCC(N)=O [Gonadorelin Acetate] | 0.611
